In ChEMBL document CHEMBL2218924, “A broad activity screen in support of a chemogenomic map for kinase signalling research and drug discovery” (Biochem J, 2013) one finds residual activity data, which are given here for three compounds.

Each structure is given as a SMILES string.

Test [1] deals with T1, Serine/threonine-protein kinase 17A (Homo sapiens) (UniProt Q9UEE5).
T1 sequence (whole entry): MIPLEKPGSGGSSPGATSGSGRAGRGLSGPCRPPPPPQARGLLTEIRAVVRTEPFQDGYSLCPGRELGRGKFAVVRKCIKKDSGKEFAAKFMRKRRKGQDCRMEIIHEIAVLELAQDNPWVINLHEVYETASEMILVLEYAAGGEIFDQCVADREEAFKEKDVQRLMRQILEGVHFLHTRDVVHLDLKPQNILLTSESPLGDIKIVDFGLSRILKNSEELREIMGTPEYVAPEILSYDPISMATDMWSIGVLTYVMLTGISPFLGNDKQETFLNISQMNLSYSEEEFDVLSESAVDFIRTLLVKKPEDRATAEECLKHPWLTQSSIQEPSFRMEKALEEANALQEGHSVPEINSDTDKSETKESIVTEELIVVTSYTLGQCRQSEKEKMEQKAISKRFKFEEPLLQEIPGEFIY
The settings on record: at 10 µM.

Test [2] concerns the target T2, Dual specificity tyrosine-phosphorylation-regulated kinase 2 (Homo sapiens) (UniProt Q92630).
T2 sequence (whole entry): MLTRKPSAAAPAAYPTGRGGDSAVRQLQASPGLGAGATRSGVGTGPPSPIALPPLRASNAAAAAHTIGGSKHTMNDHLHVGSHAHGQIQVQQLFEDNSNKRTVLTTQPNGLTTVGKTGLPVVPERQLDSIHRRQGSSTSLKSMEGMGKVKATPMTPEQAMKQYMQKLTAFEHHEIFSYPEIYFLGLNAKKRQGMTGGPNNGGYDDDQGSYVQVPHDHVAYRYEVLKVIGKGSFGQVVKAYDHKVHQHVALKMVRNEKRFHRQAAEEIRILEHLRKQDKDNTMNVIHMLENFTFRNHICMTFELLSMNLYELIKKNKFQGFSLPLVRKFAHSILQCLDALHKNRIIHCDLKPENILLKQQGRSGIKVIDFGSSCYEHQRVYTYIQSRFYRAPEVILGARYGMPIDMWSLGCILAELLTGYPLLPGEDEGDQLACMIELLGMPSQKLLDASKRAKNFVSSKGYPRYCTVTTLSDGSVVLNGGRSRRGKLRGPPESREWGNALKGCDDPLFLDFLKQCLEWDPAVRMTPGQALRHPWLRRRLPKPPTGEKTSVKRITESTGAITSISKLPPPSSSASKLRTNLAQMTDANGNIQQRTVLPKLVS
Particulars: at 1 µM.

In test [3] the target is T2, Dual specificity tyrosine-phosphorylation-regulated kinase 2 (Homo sapiens). Particulars: at 10 µM.
Test [4] concerns the target T3, Ephrin type-A receptor 1 (Homo sapiens) (UniProt P21709).
T3 sequence (whole entry): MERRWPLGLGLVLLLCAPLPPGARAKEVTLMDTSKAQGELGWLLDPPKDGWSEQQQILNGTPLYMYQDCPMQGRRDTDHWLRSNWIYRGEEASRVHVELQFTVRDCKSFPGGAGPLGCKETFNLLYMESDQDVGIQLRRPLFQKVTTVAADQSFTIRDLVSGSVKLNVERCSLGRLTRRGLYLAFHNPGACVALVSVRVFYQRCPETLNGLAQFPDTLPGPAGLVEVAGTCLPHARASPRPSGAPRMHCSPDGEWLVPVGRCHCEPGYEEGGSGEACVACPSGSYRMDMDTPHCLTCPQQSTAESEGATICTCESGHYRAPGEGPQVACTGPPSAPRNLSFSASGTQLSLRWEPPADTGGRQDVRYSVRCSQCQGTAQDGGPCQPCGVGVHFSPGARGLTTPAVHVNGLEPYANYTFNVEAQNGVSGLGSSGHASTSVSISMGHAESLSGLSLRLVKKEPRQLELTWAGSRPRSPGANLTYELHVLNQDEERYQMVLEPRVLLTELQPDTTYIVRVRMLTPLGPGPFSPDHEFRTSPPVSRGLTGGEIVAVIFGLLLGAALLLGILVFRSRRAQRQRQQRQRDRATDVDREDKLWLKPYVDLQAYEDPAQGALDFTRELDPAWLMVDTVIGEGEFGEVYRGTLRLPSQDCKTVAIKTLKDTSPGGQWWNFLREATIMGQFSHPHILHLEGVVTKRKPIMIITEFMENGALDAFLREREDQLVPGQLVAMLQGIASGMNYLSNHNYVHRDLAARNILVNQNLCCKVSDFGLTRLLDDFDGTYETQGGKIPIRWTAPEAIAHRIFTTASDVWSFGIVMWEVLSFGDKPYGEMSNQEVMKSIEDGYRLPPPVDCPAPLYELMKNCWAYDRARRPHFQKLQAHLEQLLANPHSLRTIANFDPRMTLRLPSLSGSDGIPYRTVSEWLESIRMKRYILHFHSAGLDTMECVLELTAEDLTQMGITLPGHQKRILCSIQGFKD
Particulars: at 1 µM.

In test [5] the target is T3, Ephrin type-A receptor 1 (Homo sapiens). The settings on record: at 10 µM.
Test [6] concerns the target Ephrin type-A receptor 2 (Homo sapiens) (UniProt P29317). The settings on record: at 1 µM.
Test [7] has the same target. The settings on record: at 10 µM.
Test [8] addresses T4, Ephrin type-A receptor 3 (Homo sapiens) (UniProt P29320).
T4 sequence (whole entry): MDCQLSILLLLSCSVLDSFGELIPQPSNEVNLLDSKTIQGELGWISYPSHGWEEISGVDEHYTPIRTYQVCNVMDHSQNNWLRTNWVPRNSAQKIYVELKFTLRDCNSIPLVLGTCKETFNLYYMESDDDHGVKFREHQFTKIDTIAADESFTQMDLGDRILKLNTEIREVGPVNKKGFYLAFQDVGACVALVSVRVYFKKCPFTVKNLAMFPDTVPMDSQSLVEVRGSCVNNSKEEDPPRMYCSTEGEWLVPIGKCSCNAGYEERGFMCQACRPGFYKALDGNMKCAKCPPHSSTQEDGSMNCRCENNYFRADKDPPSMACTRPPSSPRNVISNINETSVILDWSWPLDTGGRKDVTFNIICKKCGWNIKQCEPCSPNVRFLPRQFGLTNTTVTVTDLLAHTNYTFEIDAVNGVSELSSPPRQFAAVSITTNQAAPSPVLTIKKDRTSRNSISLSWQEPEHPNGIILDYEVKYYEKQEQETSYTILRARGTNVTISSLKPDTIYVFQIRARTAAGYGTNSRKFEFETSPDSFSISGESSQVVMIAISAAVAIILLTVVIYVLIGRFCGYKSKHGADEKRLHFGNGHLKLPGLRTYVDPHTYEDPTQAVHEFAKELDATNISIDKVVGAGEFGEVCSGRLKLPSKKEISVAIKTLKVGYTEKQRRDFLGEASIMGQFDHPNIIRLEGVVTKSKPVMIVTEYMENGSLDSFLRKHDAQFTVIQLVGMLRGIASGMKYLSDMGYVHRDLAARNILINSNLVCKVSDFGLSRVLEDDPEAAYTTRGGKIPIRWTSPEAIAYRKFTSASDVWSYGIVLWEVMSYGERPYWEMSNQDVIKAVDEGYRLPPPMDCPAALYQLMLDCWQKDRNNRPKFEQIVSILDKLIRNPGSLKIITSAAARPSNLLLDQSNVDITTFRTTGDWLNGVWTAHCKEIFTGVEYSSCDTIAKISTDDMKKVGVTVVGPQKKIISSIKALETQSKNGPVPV
The settings on record: at 1 µM.

Test [9] deals with T4, Ephrin type-A receptor 3 (Homo sapiens). The settings on record: at 10 µM.
In test [10] the target is Ephrin type-A receptor 4 (Homo sapiens) (UniProt P54764). Particulars: at 1 µM.
Ephrin type-A receptor 4 (Homo sapiens), sequence (P54764 whole entry): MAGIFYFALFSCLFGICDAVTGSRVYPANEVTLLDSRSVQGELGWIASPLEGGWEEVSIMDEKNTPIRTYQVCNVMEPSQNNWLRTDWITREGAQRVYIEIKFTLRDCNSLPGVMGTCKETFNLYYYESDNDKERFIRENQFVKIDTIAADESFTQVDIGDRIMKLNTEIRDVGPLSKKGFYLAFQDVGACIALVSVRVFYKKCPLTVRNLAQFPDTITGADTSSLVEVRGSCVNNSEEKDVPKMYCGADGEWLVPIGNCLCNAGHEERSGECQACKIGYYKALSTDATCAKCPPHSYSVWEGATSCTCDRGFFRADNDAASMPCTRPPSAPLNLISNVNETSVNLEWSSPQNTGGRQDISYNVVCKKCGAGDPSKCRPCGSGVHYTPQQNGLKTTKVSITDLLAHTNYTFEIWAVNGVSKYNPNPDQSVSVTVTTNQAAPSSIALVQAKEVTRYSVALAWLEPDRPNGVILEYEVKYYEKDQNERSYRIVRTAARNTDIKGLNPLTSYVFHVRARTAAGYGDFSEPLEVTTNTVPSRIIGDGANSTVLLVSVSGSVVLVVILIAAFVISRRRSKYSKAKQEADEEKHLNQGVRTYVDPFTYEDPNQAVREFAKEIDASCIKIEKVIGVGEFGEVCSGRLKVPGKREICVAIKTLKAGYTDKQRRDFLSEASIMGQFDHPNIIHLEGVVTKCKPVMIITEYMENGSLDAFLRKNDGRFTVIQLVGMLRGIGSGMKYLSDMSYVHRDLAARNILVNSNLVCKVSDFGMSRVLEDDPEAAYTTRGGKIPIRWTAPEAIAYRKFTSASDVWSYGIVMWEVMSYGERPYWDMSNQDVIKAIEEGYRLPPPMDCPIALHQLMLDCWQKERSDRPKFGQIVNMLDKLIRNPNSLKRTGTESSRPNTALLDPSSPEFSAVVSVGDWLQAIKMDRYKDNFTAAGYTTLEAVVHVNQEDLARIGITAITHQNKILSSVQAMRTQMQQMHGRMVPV
Test [11] shares this target. Particulars: at 10 µM.
In test [12] the target is Ephrin type-A receptor 5 (Homo sapiens) (UniProt P54756). Particulars: at 1 µM.
Ephrin type-A receptor 5 (Homo sapiens), sequence (P54756 whole entry): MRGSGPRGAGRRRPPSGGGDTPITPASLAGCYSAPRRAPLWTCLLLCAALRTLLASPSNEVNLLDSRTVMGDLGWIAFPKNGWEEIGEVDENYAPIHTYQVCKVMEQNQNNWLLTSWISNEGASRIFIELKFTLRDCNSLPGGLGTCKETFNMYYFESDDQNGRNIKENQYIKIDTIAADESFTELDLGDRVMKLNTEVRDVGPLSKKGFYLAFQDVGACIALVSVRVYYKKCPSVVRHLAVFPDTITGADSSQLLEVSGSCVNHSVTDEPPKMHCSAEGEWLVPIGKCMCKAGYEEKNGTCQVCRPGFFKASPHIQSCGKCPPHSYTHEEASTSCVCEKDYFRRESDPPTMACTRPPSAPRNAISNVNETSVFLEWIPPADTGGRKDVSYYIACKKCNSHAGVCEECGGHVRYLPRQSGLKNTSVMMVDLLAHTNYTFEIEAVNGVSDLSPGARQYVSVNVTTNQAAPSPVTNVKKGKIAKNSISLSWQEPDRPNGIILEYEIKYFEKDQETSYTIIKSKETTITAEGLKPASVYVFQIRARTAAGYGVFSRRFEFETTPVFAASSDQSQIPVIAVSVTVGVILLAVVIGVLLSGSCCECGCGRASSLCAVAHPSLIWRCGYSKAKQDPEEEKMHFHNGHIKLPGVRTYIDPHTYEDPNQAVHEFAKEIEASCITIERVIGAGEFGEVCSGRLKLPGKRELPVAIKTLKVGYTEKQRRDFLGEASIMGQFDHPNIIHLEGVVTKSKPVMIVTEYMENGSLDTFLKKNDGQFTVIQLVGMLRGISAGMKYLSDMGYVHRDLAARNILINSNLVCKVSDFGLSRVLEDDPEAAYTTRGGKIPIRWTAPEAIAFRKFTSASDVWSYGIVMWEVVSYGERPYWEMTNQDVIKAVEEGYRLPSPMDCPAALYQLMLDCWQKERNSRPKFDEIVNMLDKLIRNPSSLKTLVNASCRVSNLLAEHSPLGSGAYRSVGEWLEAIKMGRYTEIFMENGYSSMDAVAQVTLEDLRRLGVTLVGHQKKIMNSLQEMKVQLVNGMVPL
The target is the same in test [13]. Particulars: at 10 µM.
The target of test [14] is Ephrin type-A receptor 7 (Homo sapiens) (UniProt Q15375). The settings on record: at 1 µM.
Ephrin type-A receptor 7 (Homo sapiens), sequence (Q15375 28-998 limits assumed): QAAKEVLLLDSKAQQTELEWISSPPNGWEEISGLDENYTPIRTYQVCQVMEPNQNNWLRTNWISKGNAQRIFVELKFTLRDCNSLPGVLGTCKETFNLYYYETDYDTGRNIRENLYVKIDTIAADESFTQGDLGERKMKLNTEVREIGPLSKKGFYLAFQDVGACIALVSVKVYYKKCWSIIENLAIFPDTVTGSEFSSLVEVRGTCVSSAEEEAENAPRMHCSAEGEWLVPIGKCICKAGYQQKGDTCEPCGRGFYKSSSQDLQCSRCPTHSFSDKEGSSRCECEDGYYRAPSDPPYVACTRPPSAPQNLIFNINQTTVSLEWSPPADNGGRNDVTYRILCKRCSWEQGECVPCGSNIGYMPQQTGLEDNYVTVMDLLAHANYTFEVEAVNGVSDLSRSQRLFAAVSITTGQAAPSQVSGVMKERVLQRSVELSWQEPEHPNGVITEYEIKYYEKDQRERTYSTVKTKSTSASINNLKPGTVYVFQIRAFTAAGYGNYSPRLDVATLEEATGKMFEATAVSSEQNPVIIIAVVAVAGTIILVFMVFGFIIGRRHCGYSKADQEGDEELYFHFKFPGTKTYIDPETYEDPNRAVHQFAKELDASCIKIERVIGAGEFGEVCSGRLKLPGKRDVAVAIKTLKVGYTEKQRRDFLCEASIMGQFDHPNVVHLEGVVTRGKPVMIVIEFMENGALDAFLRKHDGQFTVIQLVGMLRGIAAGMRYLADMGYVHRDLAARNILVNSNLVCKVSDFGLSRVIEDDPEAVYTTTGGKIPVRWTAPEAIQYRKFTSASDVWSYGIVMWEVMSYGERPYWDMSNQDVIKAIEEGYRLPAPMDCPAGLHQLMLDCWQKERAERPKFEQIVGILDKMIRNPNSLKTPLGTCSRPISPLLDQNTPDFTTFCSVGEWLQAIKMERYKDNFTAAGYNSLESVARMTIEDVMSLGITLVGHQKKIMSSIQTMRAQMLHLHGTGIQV
Test [15] shares this target. The settings on record: at 10 µM.
In test [16] the target is T5, Ephrin type-A receptor 8 (Homo sapiens) (UniProt P29322).
T5 sequence (whole entry): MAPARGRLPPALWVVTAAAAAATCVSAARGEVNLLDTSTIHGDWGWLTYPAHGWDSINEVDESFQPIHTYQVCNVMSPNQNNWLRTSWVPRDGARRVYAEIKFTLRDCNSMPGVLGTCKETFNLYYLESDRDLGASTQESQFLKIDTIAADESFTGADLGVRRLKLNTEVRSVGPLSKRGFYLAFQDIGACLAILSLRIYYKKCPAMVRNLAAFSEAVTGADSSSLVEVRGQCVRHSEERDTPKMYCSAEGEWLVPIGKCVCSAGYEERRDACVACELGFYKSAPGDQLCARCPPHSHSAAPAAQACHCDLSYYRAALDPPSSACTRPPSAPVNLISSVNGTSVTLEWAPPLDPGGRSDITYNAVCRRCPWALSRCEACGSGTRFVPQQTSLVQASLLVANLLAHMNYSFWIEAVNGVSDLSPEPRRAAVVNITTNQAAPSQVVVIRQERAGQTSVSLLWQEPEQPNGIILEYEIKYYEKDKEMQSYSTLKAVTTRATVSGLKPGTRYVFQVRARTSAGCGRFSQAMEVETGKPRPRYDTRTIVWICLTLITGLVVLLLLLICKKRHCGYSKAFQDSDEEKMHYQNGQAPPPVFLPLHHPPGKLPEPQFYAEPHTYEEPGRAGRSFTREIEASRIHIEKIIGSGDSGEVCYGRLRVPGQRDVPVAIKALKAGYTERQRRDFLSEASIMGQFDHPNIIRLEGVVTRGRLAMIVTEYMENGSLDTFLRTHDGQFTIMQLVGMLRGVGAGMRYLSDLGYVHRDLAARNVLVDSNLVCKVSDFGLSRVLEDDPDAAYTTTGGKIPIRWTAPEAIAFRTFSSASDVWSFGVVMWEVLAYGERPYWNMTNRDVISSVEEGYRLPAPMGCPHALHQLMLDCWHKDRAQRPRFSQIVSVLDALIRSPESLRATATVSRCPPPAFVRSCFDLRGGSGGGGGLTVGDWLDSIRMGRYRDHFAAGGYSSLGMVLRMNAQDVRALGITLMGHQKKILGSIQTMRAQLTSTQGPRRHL
The settings on record: at 1 µM.

The target of test [17] is T5, Ephrin type-A receptor 8 (Homo sapiens). The settings on record: at 10 µM.
Test [18] deals with T6, Ephrin type-B receptor 1 (Homo sapiens) (UniProt P54762).
T6 sequence (whole entry): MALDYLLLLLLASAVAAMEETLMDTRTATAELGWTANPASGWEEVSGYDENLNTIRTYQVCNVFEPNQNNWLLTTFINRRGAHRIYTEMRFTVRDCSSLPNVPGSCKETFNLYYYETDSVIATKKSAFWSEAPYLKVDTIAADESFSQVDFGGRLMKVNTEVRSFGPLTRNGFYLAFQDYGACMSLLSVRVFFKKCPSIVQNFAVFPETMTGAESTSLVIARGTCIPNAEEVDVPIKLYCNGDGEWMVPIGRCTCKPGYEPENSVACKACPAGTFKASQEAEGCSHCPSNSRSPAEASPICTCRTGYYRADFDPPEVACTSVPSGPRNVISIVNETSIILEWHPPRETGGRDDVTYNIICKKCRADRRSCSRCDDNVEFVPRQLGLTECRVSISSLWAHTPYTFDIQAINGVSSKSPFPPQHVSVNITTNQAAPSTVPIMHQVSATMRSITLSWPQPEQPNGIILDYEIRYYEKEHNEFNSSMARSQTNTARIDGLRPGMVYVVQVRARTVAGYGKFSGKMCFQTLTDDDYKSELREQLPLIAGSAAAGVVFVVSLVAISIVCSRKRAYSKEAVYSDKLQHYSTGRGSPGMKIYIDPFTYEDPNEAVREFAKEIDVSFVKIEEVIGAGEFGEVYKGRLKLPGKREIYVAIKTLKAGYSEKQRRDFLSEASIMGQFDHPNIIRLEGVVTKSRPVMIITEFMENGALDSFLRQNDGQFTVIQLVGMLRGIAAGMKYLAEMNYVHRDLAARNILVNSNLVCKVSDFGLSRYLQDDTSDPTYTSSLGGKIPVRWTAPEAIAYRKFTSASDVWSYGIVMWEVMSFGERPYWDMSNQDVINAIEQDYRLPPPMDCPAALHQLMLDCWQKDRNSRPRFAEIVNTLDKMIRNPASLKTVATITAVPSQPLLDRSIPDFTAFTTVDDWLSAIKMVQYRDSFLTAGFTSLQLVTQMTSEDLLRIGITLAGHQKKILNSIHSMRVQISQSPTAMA
The settings on record: at 1 µM.

Test [19] concerns the target Epidermal growth factor receptor (Homo sapiens) (UniProt P00533). The settings on record: at 1 µM.
For test [20] the target is unchanged. Particulars: at 10 µM.

Ephrin type-A receptor 2 (Homo sapiens), sequence (P29317 whole entry): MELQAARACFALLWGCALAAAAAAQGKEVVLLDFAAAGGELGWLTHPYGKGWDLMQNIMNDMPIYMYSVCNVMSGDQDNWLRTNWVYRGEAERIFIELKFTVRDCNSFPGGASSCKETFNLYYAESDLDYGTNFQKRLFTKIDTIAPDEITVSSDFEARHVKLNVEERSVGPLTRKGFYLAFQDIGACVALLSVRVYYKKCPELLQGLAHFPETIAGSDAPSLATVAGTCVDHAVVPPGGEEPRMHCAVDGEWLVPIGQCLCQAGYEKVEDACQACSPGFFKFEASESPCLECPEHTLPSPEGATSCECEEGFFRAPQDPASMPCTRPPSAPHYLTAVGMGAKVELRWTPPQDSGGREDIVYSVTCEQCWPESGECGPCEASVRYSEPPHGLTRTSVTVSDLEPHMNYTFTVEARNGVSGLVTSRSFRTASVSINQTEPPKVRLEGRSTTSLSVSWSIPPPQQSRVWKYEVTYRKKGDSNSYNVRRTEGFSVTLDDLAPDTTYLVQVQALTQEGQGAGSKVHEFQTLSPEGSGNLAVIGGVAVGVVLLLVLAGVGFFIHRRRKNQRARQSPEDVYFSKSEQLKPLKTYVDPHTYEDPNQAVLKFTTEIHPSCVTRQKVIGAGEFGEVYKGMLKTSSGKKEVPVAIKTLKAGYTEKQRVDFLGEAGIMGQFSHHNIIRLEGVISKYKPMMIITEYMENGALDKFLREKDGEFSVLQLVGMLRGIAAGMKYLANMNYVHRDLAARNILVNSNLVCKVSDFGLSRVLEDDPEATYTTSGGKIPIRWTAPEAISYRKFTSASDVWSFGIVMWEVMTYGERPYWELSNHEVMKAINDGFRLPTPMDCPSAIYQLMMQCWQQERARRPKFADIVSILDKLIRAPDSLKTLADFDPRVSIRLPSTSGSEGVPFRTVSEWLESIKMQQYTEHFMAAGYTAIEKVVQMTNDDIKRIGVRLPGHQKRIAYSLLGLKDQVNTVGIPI

Consider `Cc1ccc(NC2=CC(=O)c3sc(C)nc3C2=O)cc1`, for which the residual activity in test [1] worked out at 81%; in test [2], 85%; in test [3], 100%; in test [4] it was 95%; in test [5], 91%; in test [6] it was 95%. The residual activity in test [7] came to 102%; in test [8], 92%; in test [9], 97%; in [10], 101%; in test [11], 112%; in test [12] it was 110%. Further, the residual activity in test [13] turned out to be 100%; in test [14] it was 90%; in test [15], 83%; in [16], 89%; in test [17], 96%; in test [18], 81%.
In the case of `O=[N+]([O-])c1ccc(-c2nc(-c3ccc(F)cc3)c(-c3ccncc3)[nH]2)cc1`, the residual activity amounted to 104% in test [1]; 100% in test [2]; 91% in test [3]; 87% in test [19]; 95% in test [20]; 83% in [4]. Besides, the residual activity in test [5] is 92%; in [6], 89%; in test [7], 97%; in test [8], 99%; in test [9], 90%; in test [10], 105%. For the same compound, the residual activity in [11] stood at 107%; in [12] it was 100%; in test [13] it was 94%; in [15], 101%; in test [16], 93%; in test [18], 103%.
Take `CCC(=O)Nc1ccc2ncnc(Nc3cccc(Br)c3)c2c1`: the residual activity in [1] was 77%; in test [2], 99%; in test [3] it was 82%; in test [4], 71%; in [5] it was 89%; in [6], 105%. In addition, the residual activity in test [7] was 90%; in test [8], 105%; in test [9], 82%; in test [10] it was 106%; in test [11], 92%; in test [12], 101%. For the same compound, the residual activity in [13] is 99%; in test [14], 92%; in test [15], 76%; in [16], 97%; in [17] it was 88%; in [18] it was 97%.

The term residual activity denotes the signal under treatment as a percentage of the control signal.
